Compound activity: PubChem BioAssay, National Center for Advancing Translational Sciences (NCATS)
PKM2 activator – qHTS Assay for Activators of Human Muscle isoform 2 Pyruvate Kinase; purified PKM2, Kinase-Glo ATP luminescence, activation; response scale: 0% is enzyme alone, no compound; 0.34% of 260,000 active; Potency, µM (series often up to 57.5 µM), for inactives: top-dose activation, actives largely listed as activators; Pyruvate kinase PKM (Homo sapiens), P14618; also: nearly all actives have a fitted effect of over 55% in size
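hPK-M2, >95% pure; 0.1 mM ADP / 0.5 mM PEP final; imidazole pH7.2 buffer w/ 7 mM MgCl2, 50 mM KCl; 1 h RT; Kinase-Glo lum. Intermediate enzyme activity for dual inhibitor/activator qHTS.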
GAA inh – qHTS Assay for Inhibitors of Human alpha-Glucosidase as a Potential Chaperone Treatment of Pompe Disease; Potency, µM (top dose mostly 76.9 µM), for the others: at the top dose activity change, negative = inhibition, hits mostly inhibitors; 0.005% of 200,000 active; purified human GAA, 4-MU-alpha-glucoside fluorescence; Lysosomal alpha-glucosidase (Homo sapiens), P10253;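 also: plate controls were uninhibited enzyme wells for no effect and no-enzyme background for full effect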
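AC50 values come from Hill fits of compound titrations (up to 77 uM) against 4 nM human enzyme. Substrate 4-methylumbelliferyl-alpha-D-pyranoside at 400 uM, pH 5.0 citrate buffer, 20 min room temperature; fluorescence Ex 365/Em 440 after alkaline stop.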
GALK inhibitor – qHTS Assay for Inhibitors of Human Galactokinase (GALK). Purified GALK, Kinase-Glo residual ATP luminescence. Potency, µM (top dose mostly 57.5 µM), without a hit: at the top dose activity change, negative = inhibition, usual class: inhibitors. 0.007% of 270,000 active
Target sequence (P51570 whole entry, looked up): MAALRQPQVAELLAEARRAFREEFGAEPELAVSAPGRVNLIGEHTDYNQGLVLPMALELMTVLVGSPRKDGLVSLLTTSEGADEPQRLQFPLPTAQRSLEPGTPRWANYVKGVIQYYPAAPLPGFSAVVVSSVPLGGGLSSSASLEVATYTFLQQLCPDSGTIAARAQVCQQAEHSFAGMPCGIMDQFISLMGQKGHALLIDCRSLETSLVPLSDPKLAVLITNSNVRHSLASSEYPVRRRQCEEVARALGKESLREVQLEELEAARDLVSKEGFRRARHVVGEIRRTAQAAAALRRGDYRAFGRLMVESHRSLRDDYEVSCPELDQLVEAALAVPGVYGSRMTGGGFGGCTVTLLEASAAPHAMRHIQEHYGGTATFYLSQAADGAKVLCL
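Compounds were pin-transferred into ATP buffer (35 uM final), then GALK plus galactose (5 nM, 100 uM final) was added. After 1 h at room temperature, Kinase-Glo Plus was added and luminescence read after 10 min.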
GAA spleen mod – qHTS Assay for Inhibitors and Activators of Human alpha-Glucosidase From Spleen Homogenate; Lysosomal alpha-glucosidase (Homo sapiens), P10253; human spleen homogenate, 4-MU-alpha-glucoside fluorescence; Potency, µM (series often up to 79.9 µM), without a hit: at the highest dose activity change, negative = inhibition, usual class: inhibitors; 0.006% of 240,000 active;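 also: 0% = enzyme with vehicle and -100% = no enzyme basal signal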
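Compounds were titrated against alpha-glucosidase in spleen homogenate at pH 5.0, with 1 mM 4-methylumbelliferyl substrate for 40 min at 37 C. Reactions were quenched with pH 10 NaOH/glycine and fluorescence measured.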
GAA glycogen – qHTS Assay for Inhibitors and Activators of Human alpha-Glucosidase Cleavage of Glycogen | Lysosomal alpha-glucosidase (Homo sapiens), P10253 | recombinant GAA, glycogen substrate, Amplex Red glucose oxidase fluorescence | Potency, µM (doses to about 76.4 µM), for the others: at the top dose activity change, negative = inhibition, usual class: inhibitors | 0.38% of 300,000 active | AID 2100, 2009;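 also: 0% = full enzyme reaction and -100% = no-enzyme basal signal; the screen sought inhibitors and activators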
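Recombinant enzyme (4 nM final) with compounds titrated up to 77 uM and bovine liver glycogen (30 ug) in citrate pH 5.0, 0.01% Tween-20, 37 C 40 min. Released glucose detected by Amplex Red/glucose oxidase (Ex 573/Em 610); AC50 from Hill fits.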
An asterisk follows results filed as active; [ ] = dose if it differs, or a comment. In the library only some 0.63% were active in any assay of this set; here they are far more common. Calls follow the shape of the dose curve; as a rule, active = well fitted curve in the direction sought with a large enough effect; inconclusive = small, poorly fitted or top-dose-only effect, or another doubt; inactive = no such curve, though single readings can be large; an effect the other way counts as inactive or inconclusive. Unless noted, % is scaled to controls: 0 for no effect and ±100 for the full control effect; potency is read from the fitted curve at half-maximal effect.

For Cc1ccc2oc(=O)c(/C=C(\O)c3ccccc3)nc2c1 the results were PKM2 activator -9.6%, GAA inh -1.0%, GALK inhibitor -2.4%, GAA spleen mod 0.8% and GAA glycogen inconclusive.
COc1cc(O)c(CC=C(C)C)c(O)c1C(=O)CCc1ccc(O)cc1 was read as PKM2 activator 1.4%, GALK inhibitor -5.6%, GAA spleen mod -6.8% and GAA glycogen -21.9%.
O=C1Cc2cc(S(=O)(=O)N3CCN(c4ccc(Br)cc4)CC3)ccc2N1 was read as GAA glycogen -28.8%[76.3 µM].
CCOC(=O)c1c(-c2ccc(C)o2)csc1NC(=O)CN1CCC(C(N)=O)CC1 was read as PKM2 activator 20µM*, GAA inh -10.3%, GALK inhibitor -3.4%, GAA spleen mod -3.9% and GAA glycogen -6.5%.
CCCOc1ccc(C2c3c(-c4ccccc4O)n[nH]c3C(=O)N2CCCOCC)cc1OCC (centres undefined) was read as GAA glycogen -19.4%[76.3 µM].
For CCn1c(=O)cc(OCC(=O)N2CCN(c3ccc(C)cc3)C(C)C2)c2ccccc21 (centres undefined) the results were GAA glycogen -23.4%[76.3 µM].
`COc1ccc2c(CNCCc3ccc(SC)cc3)c(C(=O)O)n(Cc3ccc(F)cc3)c2c1` gave GAA glycogen -13.0%[76.3 µM].
For CCc1ccc(NC(=O)CSc2nc3ncccc3[nH]2)cc1 the results were GAA glycogen 15.1%[76.3 µM].
`C=CCc1cccc(CNc2nc3ccccc3n2C(C)C)c1O` gave PKM2 activator 31.6µM*, GAA inh -11.6%, GALK inhibitor 2.0%, GAA spleen mod -6.8% and GAA glycogen -5.9%.
`COc1ccccc1CNC(=O)CSc1ccc(-c2sc(-c3ccccc3)nc2C)nn1` gave GAA glycogen 6.9%[76.3 µM].
Screening Cc1ccc(-c2csc(Nc3ccc(S(N)(=O)=O)cc3)n2)o1 returned PKM2 activator 10µM*, GAA inh inconclusive, GALK inhibitor -3.3%, GAA spleen mod -1.5% and GAA glycogen -18.2%.
CCCN(CCC)C(=O)Cn1c(=O)n(-c2ccc(CC)cc2)c(=O)c2ccc(C(=O)NCCc3ccccc3)cc21 was read as GAA glycogen 16.7%[76.3 µM].
Screening CC(=O)Nc1cc(C(C)(C)C)c(O)c(C(C)(C)C)c1 returned PKM2 activator 17.9%, GAA inh -10.0%, GALK inhibitor 0.6%, GAA spleen mod 0.7% and GAA glycogen 14.1µM*.
For Cc1ccc(CNc2ccc(N3CCOCC3)cc2)cc1 the results were PKM2 activator 4.3% and GAA glycogen 6.31µM*.
COc1cc(CNc2ccc(N3CCN(C(C)=O)CC3)cc2)ccc1OCc1ccc(F)cc1 was read as PKM2 activator 9.2%, GAA inh 1.5%, GALK inhibitor 9.5%, GAA spleen mod 1.4% and GAA glycogen 25.1µM*.
`COc1ccc(/C=N/Nc2nc(-c3ccc(C)cc3)c(NC(C)=O)s2)cc1` gave PKM2 activator inconclusive, GALK inhibitor -4.0%, GAA spleen mod 3.7% and GAA glycogen inconclusive.
COc1ccc2c(c1)c(/C=N/Nc1nc3ccccc3[nH]1)c(C)n2C was read as PKM2 activator -9.4%, GAA inh inconclusive, GALK inhibitor -0.5%, GAA spleen mod -7.0% and GAA glycogen 28.2µM*.
Cc1occc1-c1nnc(SCC(=O)N2CCOCC2)n1Cc1ccco1 was read as PKM2 activator 25.1µM*, GAA inh -4.8%, GALK inhibitor 0.0%, GAA spleen mod 1.6% and GAA glycogen -3.8%.
C[C@@H]1O[C@@H](Oc2c(-c3cc(O)c(O)c(O)c3)oc3cc(O)cc(O)c3c2=O)[C@H](O)[C@H](O)[C@H]1O was read as PKM2 activator 13.1%, GAA inh -3.0%[15.4 µM], GAA spleen mod -2.1% and GAA glycogen 3.16µM*.
Screening NNc1nc(-c2ccccc2)cc(-c2ccccc2O)n1 returned PKM2 activator 2.3%, GAA inh 1.8%, GALK inhibitor 0.4%, GAA spleen mod -5.8% and GAA glycogen 11.2µM*.
Screening CNc1c([N+](=O)[O-])cnn1-c1ccc(Cl)cc1Cl returned PKM2 activator 11.2µM*, GAA inh -8.0%, GALK inhibitor 0.4%, GAA spleen mod -4.0% and GAA glycogen -11.5%.
Screening O=c1c(=Nc2ccccc2O)c(=O)c2ccccc12 returned PKM2 activator 0.5%, GAA inh 3.6%, GALK inhibitor 0.9%, GAA spleen mod 3.9% and GAA glycogen 8.91µM*.
For CCOc1ccc(NC(=O)Nc2cccs2)cc1 the results were PKM2 activator -19.7%, GAA inh -3.8%, GALK inhibitor 0.9%, GAA spleen mod -2.2% and GAA glycogen 20µM*.
For Cc1ccc2[nH]c(=O)c(-c3nc4ccccn4c3NCc3ccco3)cc2c1 the results were PKM2 activator -2.5%, GAA inh -6.0%, GALK inhibitor 1.0%, GAA spleen mod 4.4% and GAA glycogen 31.6µM*.
For COc1cc(/C=N\Nc2nc3ccccc3[nH]2)cc(OC)c1OC the results were PKM2 activator -0.6%, GAA inh 0.0%, GALK inhibitor -1.8%, GAA spleen mod 4.7% and GAA glycogen 15.7µM*.
`O=C(c1ccccc1)N1CCN(Cc2ccc3c(c2)OCO3)CC1` gave GALK inhibitor 1.6% and GAA glycogen 8.2%.
For CCOC(=O)c1sc2nc3n(c(=O)c2c1C)CCC(C)CC3 (centres undefined) the results were PKM2 activator 3.4%, GAA inh -12.2%, GALK inhibitor 1.1%, GAA spleen mod 2.9% and GAA glycogen -0.2%.
Screening Cc1cccc(NC(=O)CSc2cn(CC(=O)N3CCOCC3)c3ccccc23)c1C returned GAA glycogen -0.6%[76.3 µM].
Screening Oc1ccc(-c2csc(-c3cccnc3)n2)cc1O returned PKM2 activator 27.5%, GALK inhibitor -2.0%, GAA spleen mod 6.9% and GAA glycogen 7.08µM*.
Screening O=c1c2ccccc2nnn1CSc1nnnn1-c1ccc(O)cc1 returned PKM2 activator 14.1µM*, GAA inh 4.5%, GALK inhibitor 8.4%, GAA spleen mod -2.4% and GAA glycogen 1.4%.
`CSCCOC(=O)c1[nH]c2c(c1C)C(=O)CC(c1ccco1)C2` (centres undefined) gave PKM2 activator 22.4µM*, GAA inh 0.3%, GALK inhibitor 0.1%, GAA spleen mod -13.4% and GAA glycogen 0.2%.
